Laboratory results as given in the supplement of paper PMC10037445.
The full ranking holds about 2,900 compounds; the median of “NF-kB SEAP reporter activity, fold change vs agonist alone” is about 0.99, and the highest 2% start at about 2.6. The list comes from a sample in which the highest values are over-represented; it also holds similar structures and randomly drawn compounds.

How the values were obtained:
RAW-Dual [1] = assay: NF-kB SEAP reporter activity, fold change vs agonist alone; cytotoxicity flag (confluency mask): not cytotoxic; higher = enhanced NF-kB activity
How it was run: (§1)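 Cytotoxic wells were those whose IncuCyte confluency was below 70% of agonist controls in both mask sets. The cells were RAW-Dual macrophages at 50,000 cells/well in DMEM on 384-well plates, dosed with 50 nL of library stock by pin tool, stimulated with a PRR agonist 1 h later, and kept at 37 °C, 5% CO2 for 20 hours. IRF and NF-κB reporter activity, as fold change over agonist-alone wells, came from supernatant read by QuantiLuc luminescence and QuantiBlue absorbance, respectively.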

RAW-Dual [2] = assay: NF-kB SEAP reporter activity, fold change vs agonist alone; higher = enhanced NF-kB activity
How it was run: as §1

RAW-Dual [3] = assay: NF-kB SEAP reporter activity, fold change vs agonist alone; cytotoxicity flag (confluency mask): cytotoxic (confluency <70% of control); higher = enhanced NF-kB activity
How it was run: as §1

[4] = agonist: ODN 1826 (TLR9) 0.5 ug/mL
[5] = agonist: Pam2CSK4 (TLR2/6) 0.1 ug/mL
[6] = agonist: Pam3CSK4 (TLR2/1) 0.1 ug/mL
[7] = library stock concentration (final ~1000-fold dilution): 10 mM, cytotoxicity flag (confluency mask): not cytotoxic, agonist: Imiquimod (TLR7) […]
[8] = library stock concentration (final ~1000-fold dilution): 10 mM, cytotoxicity flag (confluency mask): not cytotoxic, agonist: MPLA (TLR4) […]

Compound: CC1CC(=O)c2c(ccc3c2C(=O)c2cccc(O)c2C3=O)C1 (stereo unspecified) (library stock concentration (final ~1000-fold dilution): 10 mM)
- NF-kB SEAP reporter activity (RAW-Dual [1]; agonist: LPS (TLR4) 0.1 ug/mL): 1.64
- NF-kB SEAP reporter activity (RAW-Dual [1]; [4]): 1.14
- NF-kB SEAP reporter activity (RAW-Dual [1]; [5]): 1.09
- NF-kB SEAP reporter activity (RAW-Dual [1]; [6]): 0.991

Compound: CC1CC(=O)c2c(ccc3c2C(=O)c2cccc(O)c2C3=O)C1 (stereo unspecified)
- NF-kB SEAP reporter activity (RAW-Dual [2]; [7]): 1.02
- NF-kB SEAP reporter activity (RAW-Dual [2]; [8]): 1.26

Compound: CC(NC(=O)C(NC(=O)OCc1ccccc1)C(C)C)C(=O)NC(CC(=O)O)C(=O)CF (stereo unspecified) (library stock concentration (final ~1000-fold dilution): 10 mM)
- NF-kB SEAP reporter activity (RAW-Dual [1]; agonist: LPS (TLR4) 0.1 ug/mL): 1.23
- NF-kB SEAP reporter activity (RAW-Dual [1]; [4]): 0.939
- NF-kB SEAP reporter activity (RAW-Dual [1]; [5]): 0.948
- NF-kB SEAP reporter activity (RAW-Dual [1]; [6]): 1.03

Compound: CC(NC(=O)C(NC(=O)OCc1ccccc1)C(C)C)C(=O)NC(CC(=O)O)C(=O)CF (stereo unspecified)
- NF-kB SEAP reporter activity (RAW-Dual [2]; [7]): 0.964
- NF-kB SEAP reporter activity (RAW-Dual [2]; [8]): 0.934

Compound: CCCC1CC(C(=O)NC(C(C)Cl)C2OC(SC)C(O)C(O)C2O)N(C)C1.Cl.O (stereo unspecified)
- NF-kB SEAP reporter activity (RAW-Dual [2]; [8]): 1.07

Compound: CCCC1CC(C(=O)NC(C(C)Cl)C2OC(SC)C(O)C(O)C2O)N(C)C1.Cl.O (stereo unspecified) (library stock concentration (final ~1000-fold dilution): 10 mM)
- NF-kB SEAP reporter activity (RAW-Dual [1]; agonist: LPS (TLR4) 0.1 ug/mL): 1.29
- NF-kB SEAP reporter activity (RAW-Dual [1]; [4]): 0.918
- NF-kB SEAP reporter activity (RAW-Dual [1]; [5]): 0.831
- NF-kB SEAP reporter activity (RAW-Dual [1]; [6]): 0.973

Compound: C/C(=N\NC(=O)c1cccc(S(=O)(=O)N2CCOCC2)c1)c1cc(Cl)ccc1O (library stock concentration (final ~1000-fold dilution): 10 mM)
- NF-kB SEAP reporter activity (RAW-Dual [1]; agonist: LPS (TLR4) 0.1 ug/mL): 2.6
- NF-kB SEAP reporter activity (RAW-Dual [1]; [4]): 1.9
- NF-kB SEAP reporter activity (RAW-Dual [1]; [5]): 1.52
- NF-kB SEAP reporter activity (RAW-Dual [1]; [6]): 2.48

Compound: O=C(Nc1cccc(Br)c1)c1cccc(S(=O)(=O)N2CCCCCC2)c1
- NF-kB SEAP reporter activity (RAW-Dual [2]; [7]): 1.56
- NF-kB SEAP reporter activity (RAW-Dual [2]; [8]): 1.26

Compound: C/C(=N\NC(=O)c1cccc(S(=O)(=O)N2CCOCC2)c1)c1cc(Cl)ccc1O
- NF-kB SEAP reporter activity (RAW-Dual [2]; [7]): 1.53
- NF-kB SEAP reporter activity (RAW-Dual [2]; [8]): 1.65

Compound: O=C(Nc1cccc(Br)c1)c1cccc(S(=O)(=O)N2CCCCCC2)c1 (library stock concentration (final ~1000-fold dilution): 10 mM)
- NF-kB SEAP reporter activity (RAW-Dual [1]; agonist: LPS (TLR4) 0.1 ug/mL): 0.803
- NF-kB SEAP reporter activity (RAW-Dual [1]; [4]): 1.79
- NF-kB SEAP reporter activity (RAW-Dual [1]; [5]): 1.02
- NF-kB SEAP reporter activity (RAW-Dual [1]; [6]): 0.939

Compound: O=C(O)CCn1c2c(c3ccccc31)CC(NS(=O)(=O)c1ccc(F)cc1)CC2 (stereo unspecified)
- NF-kB SEAP reporter activity (RAW-Dual [2]; [8]): 1.07

Compound: O=C(O)CCn1c2c(c3ccccc31)CC(NS(=O)(=O)c1ccc(F)cc1)CC2 (stereo unspecified) (library stock concentration (final ~1000-fold dilution): 10 mM)
- NF-kB SEAP reporter activity (RAW-Dual [1]; agonist: LPS (TLR4) 0.1 ug/mL): 1.07
- NF-kB SEAP reporter activity (RAW-Dual [1]; [4]): 0.99
- NF-kB SEAP reporter activity (RAW-Dual [1]; [5]): 1.13
- NF-kB SEAP reporter activity (RAW-Dual [1]; [6]): 1.07

Compound: COc1ccc(C(=O)C=Cc2cc(OC)c(OC)c(OC)c2)cc1OC
- NF-kB SEAP reporter activity (RAW-Dual [2]; library stock concentration (final ~1000-fold dilution): 20 mM, cytotoxicity flag (confluency mask): cytotoxic (confluency <70% of control), agonist: Imiquimod (TLR7) […]): 0.192
- NF-kB SEAP reporter activity (RAW-Dual [2]; library stock concentration (final ~1000-fold dilution): 20 mM, cytotoxicity flag (confluency mask): cytotoxic (confluency <70% of control), agonist: MPLA (TLR4) […]): 0.302

Compound: COc1cc(/C=C/C(=O)O)ccc1O (library stock concentration (final ~1000-fold dilution): 10 mM)
- NF-kB SEAP reporter activity (RAW-Dual [1]; agonist: LPS (TLR4) 0.1 ug/mL): 1.16
- NF-kB SEAP reporter activity (RAW-Dual [1]; [4]): 1.12
- NF-kB SEAP reporter activity (RAW-Dual [1]; [5]): 1.17
- NF-kB SEAP reporter activity (RAW-Dual [1]; [6]): 1.04

Compound: COc1cc(C=CC(=O)CC(=O)C=Cc2ccc(O)c(OC)c2)ccc1O (library stock concentration (final ~1000-fold dilution): 100 mM)
- NF-kB SEAP reporter activity (RAW-Dual [1]; agonist: LPS (TLR4) 0.1 ug/mL): 0.303
- NF-kB SEAP reporter activity (RAW-Dual [1]; [4]): 0.197
- NF-kB SEAP reporter activity (RAW-Dual [1]; [5]): 0.13
- NF-kB SEAP reporter activity (RAW-Dual [1]; [6]): 0.242

Compound: COc1ccc(/C=C/C(=O)O)cc1OC
- NF-kB SEAP reporter activity (RAW-Dual [2]; [7]): 0.805
- NF-kB SEAP reporter activity (RAW-Dual [2]; [8]): 1.05

Compound: COc1ccc(/C=C/C(=O)O)cc1OC (library stock concentration (final ~1000-fold dilution): 10 mM)
- NF-kB SEAP reporter activity (RAW-Dual [1]; agonist: LPS (TLR4) 0.1 ug/mL): 1.43
- NF-kB SEAP reporter activity (RAW-Dual [1]; [4]): 1.15
- NF-kB SEAP reporter activity (RAW-Dual [1]; [5]): 1.15
- NF-kB SEAP reporter activity (RAW-Dual [1]; [6]): 1.14

Compound: COc1ccc(/C=C\c2cc(OC)c(OC)c(OC)c2)cc1O
- NF-kB SEAP reporter activity (RAW-Dual [2]; [7]): 1.63
- NF-kB SEAP reporter activity (RAW-Dual [2]; [8]): 2.07

Compound: COc1cc(C=CC(=O)CC(=O)C=Cc2ccc(O)c(OC)c2)ccc1O
- NF-kB SEAP reporter activity (RAW-Dual [2]; library stock concentration (final ~1000-fold dilution): 100 mM, cytotoxicity flag (confluency mask): not cytotoxic, agonist: Imiquimod (TLR7) […]): 0.155
- NF-kB SEAP reporter activity (RAW-Dual [2]; library stock concentration (final ~1000-fold dilution): 100 mM, cytotoxicity flag (confluency mask): not cytotoxic, agonist: MPLA (TLR4) […]): 0.257

Compound: COc1ccc(C=Cc2cc(OC)c(OC)c(OC)c2)cc1OP(=O)(O)O
- NF-kB SEAP reporter activity (RAW-Dual [2]; library stock concentration (final ~1000-fold dilution): 10 mM water, cytotoxicity flag (confluency mask): cytotoxic (confluency <70% of control), agonist: Imiquimod (TLR7) […]): 1.67
- NF-kB SEAP reporter activity (RAW-Dual [2]; library stock concentration (final ~1000-fold dilution): 10 mM water, cytotoxicity flag (confluency mask): cytotoxic (confluency <70% of control), agonist: MPLA (TLR4) […]): 2.09

Compound: COc1cc(/C=C/C(=O)O)ccc1O
- NF-kB SEAP reporter activity (RAW-Dual [2]; [7]): 0.903
- NF-kB SEAP reporter activity (RAW-Dual [2]; [8]): 1.09

Compound: COc1ccc(C(=O)C=Cc2cc(OC)c(OC)c(OC)c2)cc1OC (library stock concentration (final ~1000-fold dilution): 20 mM)
- NF-kB SEAP reporter activity (RAW-Dual [3]; agonist: LPS (TLR4) 0.1 ug/mL): 0.326
- NF-kB SEAP reporter activity (RAW-Dual [3]; [4]): 0.215
- NF-kB SEAP reporter activity (RAW-Dual [3]; [5]): 0.0975
- NF-kB SEAP reporter activity (RAW-Dual [3]; [6]): 0.176

Compound: COc1ccc(/C=C\c2cc(OC)c(OC)c(OC)c2)cc1O (library stock concentration (final ~1000-fold dilution): 10 mM)
- NF-kB SEAP reporter activity (RAW-Dual [1]; agonist: LPS (TLR4) 0.1 ug/mL): 4.68
- NF-kB SEAP reporter activity (RAW-Dual [1]; [4]): 2.84
- NF-kB SEAP reporter activity (RAW-Dual [1]; [5]): 1.69
- NF-kB SEAP reporter activity (RAW-Dual [1]; [6]): 2.62
